D3 antag: qHTS of D3 Dopamine Receptor Antagonist: qHTS. D(3) dopamine receptor (Homo sapiens), P35462. D3R cells, DiscoveRx beta-arrestin luminescence, antagonist mode; active compounds read low. max response, negative = inhibition, %. 2.5% of 360,000 active; in the data active means max response below about -50%; inconclusive means no clear call, values can overlap the other calls; further: on the % scale 0 is the no-effect control and ±100 the full control effect
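Cells plated overnight at 1500 cells/well, then exposed to library compounds with dopamine controls for 90 minutes at 37 degrees C. DiscoveRx reagent added for 30–60 minutes at room temperature; luminescence read, quantitative HTS format.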
GLP1R cytotox: qHTS of GLP-1 Receptor Inverse Agonists: Cytotox Screen; HEK293 cAMP-luciferase reporter cells, luminescence, 24 h; Potency, µM (highest dose often 38.3 µM), without a hit: top-dose activity change, negative = inhibition, actives largely listed as inhibitors; 0.13% of 410,000 active; AID 624418, 2012;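 further: loss of luciferase light is scored as toxicity; potency means the concentration at half of the fitted maximal effect; on the % scale 0 is the no-effect control and ±100 the full control effect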
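Seeding density was 200 cells/uL; after overnight-length (12 h) culture, 23 nL compounds went on for 24 h at 37 °C. Readout used a luciferase detection reagent, luminescence taken after 12 min at room temperature.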
GLP1R ag: qHTS of GLP-1 Receptor Agonists. HEK293 GLP-1R CRE-luciferase, luminescence, 4-6 h; cells express a hypersensitive GLP-1R form. 0.007% of 380,000 active. Glucagon-like peptide 1 receptor (Homo sapiens), P43220. Potency, µM (highest dose often 45.6 µM), for the others: at the highest dose activation, hits mostly activators; further: potency means the concentration at half of the fitted maximal effect; % of control where 0% means no effect
Target sequence (P43220 whole entry, looked up): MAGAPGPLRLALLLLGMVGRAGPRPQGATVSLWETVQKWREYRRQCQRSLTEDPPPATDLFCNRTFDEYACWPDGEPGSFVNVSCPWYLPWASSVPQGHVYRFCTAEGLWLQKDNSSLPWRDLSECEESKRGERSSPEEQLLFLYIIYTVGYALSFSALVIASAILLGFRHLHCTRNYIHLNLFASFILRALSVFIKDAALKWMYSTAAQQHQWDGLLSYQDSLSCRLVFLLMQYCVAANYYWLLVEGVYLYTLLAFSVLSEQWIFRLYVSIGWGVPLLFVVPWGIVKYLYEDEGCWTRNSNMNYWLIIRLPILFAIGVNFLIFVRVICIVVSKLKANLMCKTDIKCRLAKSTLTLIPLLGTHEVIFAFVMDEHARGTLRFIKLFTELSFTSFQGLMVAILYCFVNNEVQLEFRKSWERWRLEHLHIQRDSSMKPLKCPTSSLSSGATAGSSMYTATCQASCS
D3 ag: qHTS of D3 Dopamine Receptor Agonist: qHTS. D(3) dopamine receptor (Homo sapiens), P35462. D3R DiscoveRx beta-arrestin cells, luminescence, 90 min. max activation, %. 0.58% of 410,000 active; in the data active means max activation above about 30%; further: 0% is about no effect
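Cells at 1500/well, incubated overnight, then treated with pinned compounds (dopamine as control) for 90 min at 37 degrees C. DiscoveRx reagent added for 30 - 60 minutes at room temperature; luminescence read.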
GLP-1R inv ag: qHTS of GLP-1 Receptor Inverse Agonists (Inhibition Mode); Glucagon-like peptide 1 receptor (Homo sapiens), P43220; HEK293 GLP-1R CRE-luciferase, luminescence, 24 h; GLP-1R form is constitutively active; Potency, µM (series often up to 38.3 µM), for the others: at the top dose activity change, negative = inhibition, actives largely listed as inhibitors; 1.6% of 410,000 active; further: potency means the concentration at half of the fitted maximal effect; on the % scale 0 is the no-effect control and ±100 the full control effect; nearly all actives have a fitted effect of over 55% in size
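Using stably transfected HEK293 (constitutively active GLP-1R, cAMP-luciferase reporter), compounds were incubated 24 hr and luciferase measured by luminescence.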
ClpP mod: qHTS Assay for Activators of ClpP | ATP-dependent Clp protease proteolytic subunit (Bacillus subtilis (strain 168)), P80244 | Potency, µM (series often up to 57.5 µM), for inactives: at the top dose activity change, negative = active | purified B. subtilis ClpP, FRET peptide cleavage, 20 min | 1.9% of 340,000 active; active means well fitted falling curve with a large enough effect; inconclusive means small, poorly fitted or top-dose-only effect; inactive means no such curve, though single readings can be large or run the other way; further: potency means the concentration at half of the fitted maximal effect; the source files actives as falling curves though it sought activators and does not explain the sign; nearly all actives have a fitted effect of over 65% in size
Target sequence (P80244 whole entry, looked up): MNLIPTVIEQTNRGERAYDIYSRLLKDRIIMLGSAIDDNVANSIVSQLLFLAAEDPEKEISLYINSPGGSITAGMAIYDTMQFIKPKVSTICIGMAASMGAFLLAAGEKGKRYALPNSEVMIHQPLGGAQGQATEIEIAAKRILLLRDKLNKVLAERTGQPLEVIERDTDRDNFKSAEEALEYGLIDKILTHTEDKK
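FRET quenching reversal measured ClpP activation: 10 microg/mL B. subtilis ClpP at pH 8 with the FRET-FV decapeptide, read at 430 nm after 320 nm excitation. The 20-min minus 0-min signal was scaled between DMSO/no-enzyme wells and ADEP (5.8 microM final).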
* = called active by the depositor; [ ] = another dose, or the depositor's remark. In the library only some 5.7% were active in any assay of this set; here they are far more common. Unless noted, the call rests on the fitted dose curve; in most records, active means well fitted curve in the direction sought with a large enough effect; inconclusive means small, poorly fitted or top-dose-only effect, or another doubt; inactive means no such curve, though single readings can be large; an effect the other way counts as inactive or inconclusive.

Screening CC1CCCC(C)N1CCCNC(=O)c1ccc2c(c1)NC(=O)c1ccccc1S2 (configuration not stated) returned D3 antag -18, GLP1R cytotox -24%, GLP1R ag 1%, D3 ag 0, GLP-1R inv ag inconclusive and ClpP mod -1%.
Screening COc1ccc(CN2C(=O)CN(S(C)(=O)=O)CC2(C)C(=O)Nc2c(C)cccc2C)cc1 (configuration not stated) returned D3 antag 5, GLP1R cytotox 0%, D3 ag 6, GLP-1R inv ag -18% and ClpP mod -2%.
Screening CCc1ccc(NC(=O)Cn2c(=O)n(-c3ccc(OC)cc3)c(=O)c3ccc(C(=O)NCc4ccc(C)cc4)cc32)cc1 returned GLP1R cytotox 0%, D3 ag -1, GLP-1R inv ag -2% and ClpP mod -2%.
Screening C[C@H]1CN(CCc2ccccc2)C(=O)[C@@H]1CC(=O)Nc1ccccc1 returned D3 antag -9, GLP1R cytotox 4%, GLP1R ag 2%, D3 ag -7, GLP-1R inv ag -10% and ClpP mod -2%.
`CCC(C)(C)n1nnnc1C(c1cccc(C#N)c1)N1CCN(c2cc(C)ccc2C)CC1` (configuration not stated) gave D3 antag -60*, GLP1R cytotox -16%, GLP1R ag -9%, D3 ag -8, GLP-1R inv ag -3% and ClpP mod 0%.
`COc1cc(C2c3cc(O)c(OC)cc3CC(C(=O)O)C2CO)ccc1O` (configuration not stated) gave D3 antag 4, GLP1R cytotox -12%, GLP1R ag 0%, D3 ag 71* and GLP-1R inv ag -7%.
`CCc1cccc2c1Sc1ccccc1CC2N1CCNCC1` (configuration not stated) gave D3 antag -63*, GLP1R cytotox inconclusive, GLP1R ag 4%, D3 ag -24, GLP-1R inv ag 8.9µM* and ClpP mod 0%.
For CC1=C(C(=O)OC(C)C)C(c2coc3ccccc3c2=O)C2=C(CCCC2=O)N1 (configuration not stated) the results were D3 antag 0, GLP1R cytotox -20%, GLP1R ag 0%, D3 ag 4, GLP-1R inv ag -1% and ClpP mod 3.5µM*.
Screening CCOc1ccc(NC(=O)c2nn(C)c3c2COc2ccccc2-3)cc1 returned GLP1R cytotox -4%, D3 ag 55*, GLP-1R inv ag -3% and ClpP mod -7%.
Screening COc1ccc(CCn2c(SCC(=O)Nc3cc(C)on3)nc3ccccc3c2=O)cc1OC returned D3 antag 4, GLP1R cytotox -12%, GLP1R ag 0%, D3 ag 1, GLP-1R inv ag -2% and ClpP mod inconclusive.
For CN(C(=O)CSc1cn(CC(=O)N2CCCC2)c2ccccc12)c1ccccc1 the results were GLP1R cytotox inconclusive, D3 ag 0, GLP-1R inv ag -23% and ClpP mod 1%.
Screening CCCCOc1cccc(C(=O)NNC(=S)NC2CCCCC2)c1 returned D3 antag inconclusive, GLP1R cytotox 11%, GLP1R ag -11%, D3 ag -21, GLP-1R inv ag inconclusive and ClpP mod 25µM*.
O=C(C[n+]1ccccc1Cl)c1ccc(Br)cc1 was read as ClpP mod -8%.
Screening CN(C)CCNc1nc(-c2ccccc2)nnc1C(F)(F)F returned D3 antag -51*, GLP1R cytotox 1%, GLP1R ag 1%, D3 ag 3, GLP-1R inv ag 3% and ClpP mod -16%.
Screening COc1ccccc1CC(=O)Nc1ccc(S(=O)(=O)N(C)C2CCN(C)CC2)cc1 returned D3 antag -51*, GLP1R cytotox 17%, GLP1R ag -6%, D3 ag -21, GLP-1R inv ag -15% and ClpP mod -4%.
Screening Cc1ccc2c(c1)-c1c(cnc3cc(-c4ccc(Cl)cc4)nn13)CO2 returned GLP1R cytotox 4%, GLP1R ag 1%, D3 ag -4, GLP-1R inv ag 4% and ClpP mod 18µM*.
CCOCCn1ccc2c(OCC(=O)Nc3cccc(F)c3)cccc2c1=O was read as GLP1R cytotox -4%, D3 ag 8, GLP-1R inv ag 16% and ClpP mod -6%.
`CCCc1ccc(Oc2c(-c3ccc(O)c(C)c3O)n[nH]c2C)cc1` gave D3 antag -81*, GLP1R cytotox -27%, GLP1R ag -9%, D3 ag 0, GLP-1R inv ag inconclusive and ClpP mod -2%.
`COc1ccc(NC(=O)CN2CCN(c3ccccc3)CC2)cc1` gave D3 antag -14, GLP1R cytotox -3%, GLP1R ag 4%, D3 ag 2 and GLP-1R inv ag -6%.
Screening Cc1cn(C)c(CC(=O)N2CCN(c3ccccc3F)CC2)c1C(=O)O returned GLP1R cytotox 2%, D3 ag -12, GLP-1R inv ag 13% and ClpP mod 0%.
N#CC1(C#N)C(c2ccccc2)OC23CCCCCC2C1(C#N)C(=N)O3 (configuration not stated) was read as D3 antag -1, GLP1R cytotox 93%, GLP1R ag 2%, D3 ag 1, GLP-1R inv ag 2% and ClpP mod 32µM*.
Screening O=C(CN1C(=O)COc2ccc(S(=O)(=O)N3CCOCC3)cc21)N1CCN(c2cccc(C(F)(F)F)c2)CC1 returned GLP1R cytotox 1%, GLP1R ag 1%, D3 ag 0, GLP-1R inv ag -6% and ClpP mod -3%.
CC1CN(Cc2c(O)ccc3c2oc(=O)c2ccccc23)CC(C)O1 (configuration not stated) was read as D3 antag -66*, GLP1R cytotox 0%, GLP1R ag 17%, D3 ag -30, GLP-1R inv ag 20% and ClpP mod -18%.
`CCCCCCOC(=O)C(C#N)c1nc2ccccc2nc1N1CCN(CC)CC1` (configuration not stated) gave D3 antag -59*, GLP1R cytotox inconclusive, GLP1R ag 1%, D3 ag 1, GLP-1R inv ag inconclusive and ClpP mod 0%.
For CCOc1ccccc1CNC(=O)c1oc2ccc3c(c2c1C)C(=O)CC(C)(C)O3 the results were GLP1R cytotox 0%, D3 ag 10, GLP-1R inv ag inconclusive and ClpP mod -8%.

Screening data: PubChem, National Center for Advancing Translational Sciences (NCATS)
